Only some compounds are listed: those with a hit (about 4.6% of all), similar ones and a draw of the others.
TRHR enhancer = allosterically enhances the human TRH receptor; 360,000 compounds, 0.66% hits; enhancement, % at 2 µM; AID 493056; TRHR cells, fluo-8 calcium fluorescence, EC20 TRH enhancement; in the data active = enhancement above about 30%; note: 0% is about no effect
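TRHR-expressing cells loaded with fluo-8 calcium dye were read kinetically (ex 480/em 530) during compound addition, then stimulated with an EC20 of TRH (10 nM final). Enhancement of the Gq-mediated intracellular calcium response was scored.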
D1 PAM = enhances dopamine response at the human D1 receptor; P21728; HEK293 TREx D1 cells, calcium flux, dopamine EC20 potentiation; potentiation, % at 10 µM; 360,000 compounds, 0.036% hits; in the data active = potentiation above about 30%; note: 0% is about no effect
Target sequence (P21728 whole entry, looked up): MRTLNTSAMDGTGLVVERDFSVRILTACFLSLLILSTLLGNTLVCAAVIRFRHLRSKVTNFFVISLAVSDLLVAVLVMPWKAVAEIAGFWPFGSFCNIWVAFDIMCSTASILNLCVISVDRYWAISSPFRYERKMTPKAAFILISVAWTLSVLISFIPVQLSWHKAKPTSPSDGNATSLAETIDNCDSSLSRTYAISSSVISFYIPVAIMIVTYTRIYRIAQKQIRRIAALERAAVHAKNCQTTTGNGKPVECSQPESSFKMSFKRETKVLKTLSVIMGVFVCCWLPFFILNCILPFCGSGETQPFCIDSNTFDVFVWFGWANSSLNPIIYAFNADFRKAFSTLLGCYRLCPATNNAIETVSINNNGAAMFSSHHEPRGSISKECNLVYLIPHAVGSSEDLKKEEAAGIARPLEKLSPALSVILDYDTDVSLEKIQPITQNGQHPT
TRHR ag = activates the human TRH receptor. TRHR cells, calcium flux fluo-8, FDSS agonist mode. P34981. 360,000 compounds, 0.18% hits. AID 493084. activation, % at 2 µM; note: 0% is about no effect
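TRHR-expressing cells loaded with fluo-8 calcium dye; 23 nL library compound pin-transferred, kinetic FDSS fluorescence (Ex 480/Em 530) recorded about 180 s for agonist-induced calcium release, before a 10 nM TRH EC20 addition for potentiator mode.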
D1 antagonist = antagonists of human D1 dopamine receptor; activity change, negative = inhibition, % at 10 µM; 360,000 compounds, 3.2% hits; AID 504652; HEK293 TREx D1 cells, calcium flux, dopamine EC80; active compounds read low; P21728; in the data active = activity change below about -30%; note: % is set by controls: 0 for no effect and ±100 for the full control effect
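Kinetic fluorescence of a calcium dye serves as the read-out. D1-expressing Hek293 Trex cells, induced overnight at 30 C, are exposed to compound for 180 s before an EC80 dopamine addition, then read 180 s further.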
D1 agonist = activates the human D1 dopamine receptor | 360,000 compounds, 1% hits | AID 504660 | HEK293 T-REx D1 cells, calcium flux, agonist mode | activation, % at 2 µM | P21728; note: 0% is about no effect
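Agonism was scored from calcium flux recorded over 180 s (1 read/s) after pintool compound addition, following a 10-cycle baseline. Cells were inducible force-coupled HEK293 TREx D1, plated overnight at 30 C and loaded with no-wash calcium dye.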
* marks the source's active call; other numbers are inactive results; nt = no result shown. Cut-off read from the data, not from the text of the source, unless noted: active = activation above about 30%; inactive = the rest.

SMILES	TRHR enhancer	D1 PAM	TRHR ag	D1 antagonist	D1 agonist
O=C(NC(=S)Nc1ccccn1)c1ccc(-c2ccccc2)cc1	1	-9	0	-32*	6
CCOC(=O)c1ccc(N2CCCCC2)c(NS(=O)(=O)c2cccc(C(F)(F)F)c2)c1	-8	-3	1	-48*	5
COCCNc1c(-c2ccc(OC)c(OC)c2)nc2ccc(Cl)cn12	4	2	0	32	0
O=C(CN1C(=O)S/C(=C/c2ccccn2)C1=O)N1CCOCC1	3	3	2	-1	3
Cc1ccnc(NS(=O)(=O)c2ccc(NC(=O)C(C)(C)Oc3ccc(Cl)cc3)cc2)n1	-4	-4	0	-1	3
O=C(Nc1cccnc1)c1ccc(-c2ccccc2)cc1	1	-9	0	-30*	5
O=C(NCCc1ccccc1F)C1CCCN1S(=O)(=O)c1ccc2ccccc2c1 (stereo not given)	-1	-15	0	-53*	41*
COc1ccccc1CNC(=O)c1cc2c(-c3ccc(Cl)cc3)nn(C)c2s1	24	3	0	12	-2
Cc1nc2nc(CNC(=O)OC(C)(C)C)nn2c(C)c1CCC(=O)NCc1ccccc1Cl	-6	1	0	2	1
COc1ccc(NC(=O)CSCC(=O)N2CCN(C(=O)c3ccco3)CC2)cc1	0	nt	0	-63*	3
O=C(COC(=O)c1ccc(O)cc1)NC1CCCC1	28	4	0	0	3
CCCCOc1ccc(CNC(=O)NS(=O)(=O)c2ccc(OCC)cc2)cc1	8	-5	-1	-7	0
CCc1ccc(NC(=O)c2cc3sc(Cl)cc3n2C)cc1	6	-5	0	-43*	3
COc1ccccc1NC(=O)NC(=O)c1ccccc1	0	-3	0	1	2
CC(C)c1ccc(NC(=O)CCCN2C(=S)NC(C)(C)CC2C)cc1 (stereo not given)	7	-12	0	-33*	7
COc1ccc(CNc2ccc3cc(S(=O)(=O)N4CCCCC4)ccc3n2)cc1	1	-7	0	-7	6
CC(=O)c1ccc(N2CCN(S(=O)(=O)c3ccc4c(c3)CC(C)N4C(C)=O)CC2)cc1 (stereo not given)	-8	-4	0	-48*	11
O=C(Nc1ccnn1C1CCN(Cc2ccc3nonc3c2)CC1)c1cccc(F)c1	2	1	1	-39*	8
C=CCC1S/C(=N/N=C/c2cccs2)NC1=O (stereo not given)	8	-6	-1	-13	-1
CC(=O)NS(=O)(=O)c1ccc(NC(=O)C2c3ccccc3Oc3ccccc32)cc1	33*	0	2	-8	0
COc1cc(CN(C(=O)c2ccc(Cl)cc2)C2CCS(=O)(=O)C2)cc(OC)c1OC (stereo not given)	2	-1	0	11	4
O=C(Nc1ccc(C(=O)N2CCCCC2)cc1)c1ccc(Br)cc1	1	-4	-1	-31*	4
CCCn1nc2cc(C(=O)NCCc3cccs3)ccc2c1OCC	-23	-12	-1	-83*	1
O=C(CCN1C(=O)C2C3CCC(C3)C2C1=O)OCC(=O)c1ccc(Br)cc1 (stereo not given)	-9	-2	0	-31*	11
Clc1ccccc1CN1CCN(CCCc2ccccc2)CC1	-4	-8	-3	-19	3
SMILES	TRHR enhancer	D1 PAM	TRHR ag	D1 antagonist	D1 agonist
Cc1ccc(S(=O)(=O)NCc2ccccc2)cc1	-12	10	-1	-18	3
CC(Sc1nnc(Cc2cccs2)n1C)C(=O)Nc1ccc(C(N)=O)cc1 (stereo not given)	2	-1	0	3	5
Cc1ccc(CNC(=O)c2nn(C)c3c2CSc2ccc(C)cc2-3)cc1	-4	0	0	-16	3
Clc1cccc(Cl)c1CSc1nnc(-c2sccc2-n2cccc2)o1	12	-1	0	-2	50*
COc1ccc(-n2cc(CNCCc3ncc(C)[nH]3)c(-c3ccccc3Cl)n2)cc1	16	3	0	2	2
CC(=O)Nc1ccc(OCC(O)Cn2cccn2)cc1 (stereo not given)	-7	3	0	-35*	1
Cc1ccc(NC(=O)c2sc3nc(-c4ccncc4)ccc3c2N)cc1	-6	14	-1	-5	165*
O=C(NC1=NCCS1)c1cc(Cl)ccc1Cl	39*	-3	0	4	5
Clc1ccc(CCNC(c2ccc(Cl)cc2)c2nnc(-c3ccccc3)o2)cc1 (stereo not given)	-8	-2	4	9	35*
C=CCNc1ncnc2c1[nH]c1ccccc12	3	-4	-1	-1	7
Fc1ccc(Nc2nc(SCc3ccccc3F)nc3ccccc23)cc1	-1	-1	1	-3	10
NC(=O)C1CCN(C2CC(=O)NC2=O)CC1 (stereo not given)	1	-3	-1	-37*	5
S=C(NCCc1c[nH]c2ccccc12)NC1CC1	32*	-3	0	0	1
CCN(C(=O)c1cc2c(Cl)nc3ccccc3c2s1)c1cccc(Cl)c1	7	-2	0	0	0
CCOC(=O)C1(Cc2ccc(OC)cc2)CCN(C(=O)c2cc(C)on2)CC1	-2	3	0	-33*	4
Cc1ccc(-c2c(C)c(-c3ccc(F)cc3)nc(N)c2C#N)o1	-5	-8	0	-31*	8
COc1ccc(NC(=O)c2ccc(COc3ccccc3OC)o2)cc1OC	13	-7	-1	-5	-1
CCCCN(C(=O)c1cccc(C)c1)c1c(N)n(CCC)c(=O)[nH]c1=O	41*	0	0	-7	3
CCN(C(=O)CSc1ncc2c(n1)-c1cc(Cl)ccc1N(Cc1ccccc1)S2(=O)=O)c1cccc(C)c1	10	1	0	-6	2
CCc1nn(CC(=O)NCCCc2ccccc2)c(=O)c2cc3c(OC)cccc3n12	2	-2	0	-9	0
COc1cccc(NC(=O)N2CCN(c3cccc(C)c3)C(C)C2)c1 (stereo not given)	3	-11	0	-83*	30
Cc1ccc(-n2nc3c(=O)n(CCCC(=O)NC(C)c4ccccc4)nc(C)c3c2C)cc1 (stereo not given)	5	4	-1	-6	5
Cc1cc(C(=O)NN)c2cc(Br)ccc2n1	-11	-8	0	-35*	1
Cn1c2ccccc2c2cnn(CC(=O)NCCCN3CCN(c4ccccc4F)CC3)c(=O)c21	4	-5	1	-63*	10
